Assay results as given in PubChem BioAssay AID1159580 (chemical genetic matrix, 2015).
The campaign covered roughly 5,500 compounds. About 2,000 (36%) were called active. Not shown: some 18% with an inconclusive outcome. Cut-off read from the data, not from the text of the source: active = normalized growth mostly below about 0.91 (no sharp cut-off); inconclusive = no clear call, values can overlap the other calls; inactive = mostly above about 0.92. Some of the results follow.

Test: chemical genetic growth profiling, strain panel (AID 1159580);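 note: tested at 20 µM; growth read once vehicle control cultures reached saturation at 30 °C; 1 = growth at the plate median or of vehicle wells; lower values mean less growth of the strain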
Settings: growth OD

Measured: normalized growth

C[C@@H]1CC(Cl)CC[C@H]1C(=O)OC(C)(C)C (some centres not stated)
inactive: S. cerevisiae deletion strains, locus YJR075W, strain HOC1, hits give low values 0.964 | S. cerevisiae deletion strains, locus YKL009W, strain mrt4, hits give low values 1 | S. cerevisiae deletion strains, locus YKL068W, hits give low values 0.98 | S. cerevisiae deletion strains, locus YKL085W, strain MDH1 (second series), hits give low values 0.977 | S. cerevisiae deletion strains, locus YKL085W, strain MDH1, hits give low values 0.977 | S. cerevisiae deletion strains, locus YKL160W, strain elf1, hits give low values 1.02 | S. cerevisiae deletion strains, locus YKL190W, strain CNB1, hits give low values 0.981 | S. cerevisiae deletion strains, locus YKR001C, strain vps1, hits give low values 1.01 | S. cerevisiae deletion strains, locus YKR026C, strain gcn3, hits give low values 0.985 | S. cerevisiae deletion strains, locus YKR091W, strain srl3, hits give low values 0.982 | S. cerevisiae deletion strains, locus YLL001W, strain dnm1, hits give low values 0.979 | S. cerevisiae deletion strains, locus YLL026W, hits give low values 0.983 | S. cerevisiae deletion strains, locus YLL041C, strain sdh2, hits give low values 0.982 | S. cerevisiae deletion strains, locus YLR027C, strain aat2, hits give low values 0.982 | S. cerevisiae deletion strains, locus YLR039C, strain RIC1, hits give low values 1 | S. cerevisiae deletion strains, locus YLR058C, strain SHM2, hits give low values 0.991 | S. cerevisiae deletion strains, locus YLR102C, strain apc9, hits give low values 0.991 | S. cerevisiae deletion strains, locus YLR113W, strain HOG1, hits give low values 0.999 | S. cerevisiae deletion strains, locus YLR221C, strain rsa3, hits give low values 1.01 | S. cerevisiae deletion strains, locus YLR258W, strain gsy2, hits give low values 0.97 | S. cerevisiae deletion strains, locus YLR262C, strain YPT6 (second series), hits give low values 0.965 | S. cerevisiae deletion strains, locus YLR262C, strain YPT6, hits give low values 0.957 | S. cerevisiae deletion strains, locus YLR268W, strain sec22, hits give low values 0.976 | S. cerevisiae deletion strains, locus YLR320W, strain mms22, hits give low values 0.954 | S. cerevisiae deletion strains, locus YLR330W, strain CHS5, hits give low values 0.99 | S. cerevisiae deletion strains, locus YLR342W, strain FKS1 (second series), hits give low values 1.05 | S. cerevisiae deletion strains, locus YLR342W, strain FKS1, hits give low values 0.98 | S. cerevisiae deletion strains, locus YLR357W, strain rsc2, hits give low values 0.985 | S. cerevisiae deletion strains, locus YLR370C, strain arc18, hits give low values 0.991 | S. cerevisiae deletion strains, locus YLR371W, strain rom2, hits give low values 1 | S. cerevisiae deletion strains, locus YLR384C, strain iki3, hits give low values 0.982 | S. cerevisiae deletion strains, locus YLR418C, strain cdc73, hits give low values 0.972 | S. cerevisiae deletion strains, locus YML016C, strain PPZ1, hits give low values 0.992 | S. cerevisiae deletion strains, locus YML032C, strain rad52, hits give low values 0.967 | S. cerevisiae deletion strains, locus YML120C, strain ndi1, hits give low values 1 | S. cerevisiae deletion strains, locus YML124C, strain tub3, hits give low values 0.983 | S. cerevisiae deletion strains, locus YMR058W, strain fet3, hits give low values 0.976 | S. cerevisiae deletion strains, locus YMR078C, strain ctf18, hits give low values 0.985 | S. cerevisiae deletion strains, locus YMR125W, strain sto1, hits give low values 0.962 | S. cerevisiae deletion strains, locus YMR129W, hits give low values 0.961 | S. cerevisiae deletion strains, locus YMR205C, strain PFK2, hits give low values 0.928 | S. cerevisiae deletion strains, locus YMR223W, strain ubp8, hits give low values 1.04 | S. cerevisiae deletion strains, locus YMR231W, strain pep5, hits give low values 0.995 | S. cerevisiae deletion strains, locus YMR263W, strain SAP30, hits give low values 0.976 | S. cerevisiae deletion strains, locus YMR307W, strain GAS1, hits give low values 1 | S. cerevisiae deletion strains, locus YNL067W, strain RPL9B, hits give low values 0.959 | S. cerevisiae deletion strains, locus YNL071W, strain lat1, hits give low values 0.985 | S. cerevisiae deletion strains, locus YNL128W, strain TEP1, hits give low values 0.971 | S. cerevisiae deletion strains, locus YNL153C, strain GIM3, hits give low values 0.986 | S. cerevisiae deletion strains, locus YNL183C, strain NPR1, hits give low values 0.948 | S. cerevisiae deletion strains, locus YNL209W, strain ssb2, hits give low values 0.989 | S. cerevisiae deletion strains, locus YNL233W, strain BNI4, hits give low values 0.997 | S. cerevisiae deletion strains, locus YNL248C, strain rpa49, hits give low values 1.01 | S. cerevisiae deletion strains, locus YNL250W, strain rad50, hits give low values 0.987 | S. cerevisiae deletion strains, locus YNL271C, strain bni1, hits give low values 0.976 | S. cerevisiae deletion strains, locus YNL298W, strain CLA4, hits give low values 0.979 | S. cerevisiae deletion strains, locus YNL307C, strain MCK1, hits give low values 0.995 | S. cerevisiae deletion strains, locus YNL322C, strain KRE1 (second series), hits give low values 0.996 | S. cerevisiae deletion strains, locus YNL322C, strain KRE1, hits give low values 0.956 | S. cerevisiae deletion strains, locus YNR049C, strain mso1, hits give low values 0.971 | S. cerevisiae deletion strains, locus YNR052C, strain pop2, hits give low values 0.989 | S. cerevisiae deletion strains, locus YOL006C, strain TOP1, hits give low values 0.991 | S. cerevisiae deletion strains, locus YOL012C, strain htz1 0.765 | S. cerevisiae deletion strains, locus YOL147C, strain pex11, hits give low values 0.992 | S. cerevisiae deletion strains, locus YOR001W, strain rrp6, hits give low values 1 | S. cerevisiae deletion strains, locus YOR061W, strain CKA2, hits give low values 0.993 | S. cerevisiae deletion strains, locus YOR069W, strain VPS5, hits give low values 0.989 | S. cerevisiae deletion strains, locus YOR070C, strain gyp1, hits give low values 0.991 | S. cerevisiae deletion strains, locus YOR080W, strain dia2, hits give low values 0.98 | S. cerevisiae deletion strains, locus YOR083W, strain WHI5, hits give low values 1.04 | S. cerevisiae deletion strains, locus YOR106W, strain vam3, hits give low values 1 | S. cerevisiae deletion strains, locus YOR136W, strain idh2, hits give low values 0.996 | S. cerevisiae deletion strains, locus YOR144C, strain elg1, hits give low values 0.991 | S. cerevisiae deletion strains, locus YOR184W, strain ser1, hits give low values 0.935 | S. cerevisiae deletion strains, locus YOR231W, strain MKK1, hits give low values 1.01 | S. cerevisiae deletion strains, locus YOR265W, strain rbl2, hits give low values 0.986 | S. cerevisiae deletion strains, locus YOR270C, strain vph1, hits give low values 0.928 | S. cerevisiae deletion strains, locus YOR290C, strain snf2, hits give low values 0.92 | S. cerevisiae deletion strains, locus YOR316C, strain cot1, hits give low values 0.969 | S. cerevisiae deletion strains, locus YPL051W, strain arl3, hits give low values 1 | S. cerevisiae deletion strains, locus YPL055C, strain LGE1, hits give low values 0.864 | S. cerevisiae deletion strains, locus YPL078C, strain atp4, hits give low values 1 | S. cerevisiae deletion strains, locus YPL106C, strain sse1, hits give low values 0.962 | S. cerevisiae deletion strains, locus YPL240C, strain hsp82, hits give low values 0.982 | S. cerevisiae deletion strains, locus YPL241C, strain CIN2, hits give low values 0.997 | S. cerevisiae deletion strains, locus YPL256C, strain CLN2, hits give low values 1.01 | S. cerevisiae deletion strains, locus YPR119W, strain clb2, hits give low values 0.977 | S. cerevisiae deletion strains, locus YPR141C, strain kar3, hits give low values 0.979 | S. cerevisiae deletion strains, locus YPR163C, strain tif3, hits give low values 0.992 | S. cerevisiae deletion strains, locus YPR167C, strain met16, hits give low values 0.977 | S. cerevisiae deletion strains, strain wtn01, hits give low values 0.977 | S. cerevisiae strains, strain wild type, hits give low values 0.984
